Several values for one entry are separate records, joined by “and”; a condition that tells them apart may be missing. Equal entries are not always repeated. The panel holds about 83,000 compounds, 20% with a hit somewhere; the sample as a whole holds those more often.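 Assay: single dose, 48 h. Readout: percent growth (0 = no net growth; negative = cell death). Active: <10.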 Unmarked numbers belong to inactive results. Activity calls are given as the source filed them.

This experiment relates to MDA-MB-468 breast. Description: NCI-60 one-dose screen, 48 h (100 = growth as untreated, 0 = no growth, -100 = all killed). The conditions noted are these: 10 µM unless noted.
As for `O=C(N/N=C/c1c(Cl)cccc1Cl)c1ccc(C(F)(F)F)nc1Nc1cccc(C(F)(F)F)c1`, the growth was 11.9%. With `O=C(NCc1ncc[nH]1)c1ccc(-c2nc3ccc4[nH]ncc4c3c3c2CCCC3)cc1` the figure was -47.1% (active); with `COc1ccc(/C=C2/CCc3cc4ccc(OC)cc4[o+]c32)c(O)c1`, 97.1%; with `CC1=CC(=C(c2ccc(N)cc2)c2ccc(N)cc2)C=CC1=N`, -13.6% (active) and -1.34% (active). The value for `CCCCC(CCCC)(S(=O)(=O)CC)S(=O)(=O)CC` was 98.2%; that for `COc1ccc(/C=C/C(=O)c2ccc(NC(=O)CSc3nc4c([nH]3)c(=O)n(C)c(=O)n4C)cc2)cc1OC` was 51.8%; that for `Nc1nc(N)c2c(n1)NC(c1cccc(Nc3ccnc4cc(C(F)(F)F)ccc34)c1)CC(c1ccc3c(c1)OCO3)=N2` (stereo not given) was 58%. With `Cn1c(COC(=O)N2CCCCC2)nc2c(N3CCOCC3)nc(-c3ccccc3)nc21` the figure was -61.7% (active).

On to `N=C(N)c1ccc(-c2ccc(-c3ccc(Cl)cc3Cl)s2)nc1`, for which the growth is -13.7% (active). For `Cc1ccc(-c2csc3nc(C)c(CCCl)c(=O)n23)cc1`, the growth was 83.6%. As for `Cn1c(/C=C/[N+](=O)[O-])cc2ccccc21`, the growth is -36.6% (active).

For the compound `Fc1ccc(-c2cc3nc(C(Cl)Cl)nc(-c4ccccc4)n3n2)cc1`, the growth was -59.1% (active). With `COc1ccc2oc(=O)cc(-c3nc4ccc(N)cc4[nH]3)c2c1`, the growth is 83.9%.

Consider `CC(=O)c1ccc(NC(=O)COc2ccc(C3SCC(=O)N3c3ccc(Br)cc3)cc2)cc1` (stereo not given), for which the growth is 92%. The value for `CCOc1ccc(I)cc1` was 105%; that for `C/C(=N\Nc1ccc([N+](=O)[O-])cc1[N+](=O)[O-])c1ccc(Br)cc1` was 108%; that for `O=C(Nc1ccccc1Cl)Oc1ccc2ccccc2c1` was 104%. With `O=C(N/N=C/c1ccccc1O)c1ccccc1` the figure was 12.1%; with `COC(=O)[C@]12CC[C@@H](C)[C@H](C)[C@@H]1C1=CC[C@@H]3[C@@]4(C)C[C@@H](O)[C@H](O)[C@@](C)(CO)C4=CC[C@@]3(C)[C@]1(C)CC2`, -66.4% (active); with `Cc1ccc2c(c1)sc1nc(-c3c[nH]c4ccccc34)c(Nc3ccccc3)n12`, 105%.

For `CC(C)(C)c1cc(NC(=O)Nc2ccc(-c3cn4c(n3)sc3cc(OCCN5CCOCC5)ccc34)cc2)no1`, the growth is 12.4% and 30.6%. The value for `Oc1ccc(CSc2nnc(-c3ccccc3)o2)c2cccnc12` was 22.9%; that for `C#C[C@]1(O)CC[C@H]2[C@@H]3CC=C4c5sc(Nc6cccc(F)c6)nc5CC[C@]4(C)[C@H]3CC[C@@]21C` was 3.86% (active). As to `CC(=O)NNC(=O)c1sc(NC(C)=O)nc1C`, the growth was 104%.

`Oc1c(Br)c(Br)c(O)c(Br)c1Br`: the growth was 102%. With `Nc1cc(-c2c[nH]c3ccccc23)nc2cc(-c3c[nH]c4ccccc34)nn12`, the growth is 52.1%. Turning to `COc1cc2cc(Oc3ccc(NC(=O)c4cccc(C(F)(F)F)c4)cc3)c(C)nc2cc1OCCN(C)C`, the growth was 81.5%. `COC(=O)[C@]12CC[C@@H](C)[C@H](C)[C@@H]1C1=CC[C@@H]3[C@@]4(C)CC(=O)[C@H](O)[C@@](C)(CO)[C@@H]4C(=O)C[C@@]3(C)[C@]1(C)CC2`: the growth was -4.93% (active).

For the compound `CCSc1nc(Nc2ccc(S(=O)(=O)Nc3ccon3)cc2)c(C#N)c(-c2cccc(Br)c2)n1`, the growth was 85.1%. The value for `COc1ccc(/C=C/c2c(C(=O)/C=C/c3cccs3)c(C)nc3ccccc23)cc1` was 66.9%; that for `CNC(=O)c1c(NC(=O)c2ccc(C(C)C)cc2)sc2c(CN(C)C)c(O)ccc12` was 86.3%; that for `CCN(CC)CCOC(=O)c1ccc(N=Nc2ccc(O)c(OC)c2)cc1` was 94%.

Consider `O=c1cc(-c2ccccc2)oc2c1ccc1ccccc12`, for which the growth is 80.1%. For `COC(=O)/C=C1\SC(=Nc2ccc(F)cc2)N(CCc2c[nH]c3ccccc23)C1=O`, the growth was 125%. The value for `CCCCNNC(=O)c1ccc(-c2cccc(F)c2F)cc1` was -4.26% (active); that for `Cc1cccc(-c2cc(O)c(C(=O)N3CCOCC3)s2)c1` was 14.1%; that for `Cn1cnc([N+](=O)[O-])c1/C=C1\Oc2ccc(Cl)cc2C1=O` was 79.8%. For `CCN1C(=O)N(CC)C2NC(SC)=NC21` (stereo not given), the growth is 103%. With `CN(C)CCOC(=O)Nc1ccc(Cl)cc1` the figure was 104%. Regarding `CN1C(=O)/C(=C/c2ccc(C(=O)Nc3ncc(Cc4cccc(Cl)c4)s3)cc2)SC1=S`, the growth was 37.7%.

The values are drawn from PubChem BioAssay (NCI).
